Results reported in PubChem BioAssay AID620 (Sanford-Burnham Center for Chemical Genomics, 2007).
About 360 (0.41%) of roughly 87,000 compounds were called active. Many of the other results were omitted from the sample, so actives are more common in it than they were. Unmarked numbers belong to inactive results. Cut-off read from the data, not from the text of the source: active = cytotoxicity above about 50%; inactive = the rest.

Assay: HT1080 cell viability loss – fluorescence readout (AID 620);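 note: cells exposed to compound overnight then 4 h with Alamar Blue; 0% = vehicle DMSO and 100% = killing control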
Settings: at 10 µM, hits give high values
In the case of `COc1ccccc1N1CCN(C(=O)C2CCN(S(=O)(=O)c3ccccc3)CC2)CC1`, the cytotoxicity is reported as -0.7%.
In the case of `Cc1ccc(NC(=O)CN2CC(C)SC2=NC2CCCCC2)cc1` (stereo not given), the cytotoxicity is reported as 87% (active).
Work on `Cc1ccc(SCC(=O)NCCCN2CCOCC2)cc1` yielded a cytotoxicity of 4.3%.
`Cc1c(NC(=O)CSc2nc3ccccc3n2C)c(=O)n(-c2ccccc2)n1C` showed a cytotoxicity of 2.7%.
For `OCCN1CCN(CCCN2c3ccccc3Sc3ccc(Cl)cc32)CC1`, the cytotoxicity was 22.8%.
For `CC(C)C[C@H](NC(=O)N1CCN(c2ccccc2)CC1)C(=O)O`, the cytotoxicity was 6.2%.
With `COc1ccccc1N1CCN(C(=O)c2ccc(Cl)c(S(=O)(=O)NCc3ccco3)c2)CC1` the cytotoxicity was 56.3% (active).
`Cc1c(C(=O)OCCOC(C)C)[nH]c2c1C(=O)CC(C)(C)C2` gave a cytotoxicity of -5.6%.
Work on `O=S(=O)(Nc1ccc(-c2nc3cccnc3s2)cc1)c1cccs1` yielded a cytotoxicity of -6.8%.
For `COc1ccc(NC(=O)/C(Cl)=C(/Cl)S(=O)Cc2ccc(C)cc2)cn1` (stereo not given), the cytotoxicity was 92.3% (active).
Work on `CCCC12CN3CC(C)(CN(C1)C3c1ccc3c(c1)OCO3)C2=O` (stereo not given) yielded a cytotoxicity of -1.1%.
In the case of `COC(=O)C1CC(=O)N(CCc2c[nH]c3ccccc23)C1` (stereo not given), the cytotoxicity is reported as 2.6%.
Work on `CCOC(=O)c1c(C)oc2cc3c(C(=O)OCC)c(C)oc3cc12` yielded a cytotoxicity of -0.1%.
`CC1=CC(C)(C)Nc2ccc(OC(=O)CN3C(=O)C4CCCCC4C3=O)cc21` (stereo not given) showed a cytotoxicity of -1%.
With `COc1ccc(C(=O)c2ccc(Cl)cc2)c2ccccc12` the cytotoxicity was -14.8%.
`CCOC(=O)CNC(=O)C(Cc1ccccc1)NS(=O)(=O)c1ccc2c(c1)CCC(=O)N2` (stereo not given) gave a cytotoxicity of 0.8%.
With `O=C(CCN1C(=O)C2C3C=CC(C3)C2C1=O)N1CCN(c2ccc(F)cc2)CC1` (stereo not given) the cytotoxicity was 0.6%.
For `COC(=O)c1ccccc1NC(=O)CSc1nc(-c2ccco2)cc(C(F)(F)F)n1`, the cytotoxicity was 52.3% (active).
For `Cc1ccc2c(c1)c(=O)c1c3n2CCN(C(=O)CCl)C3CC1` (stereo not given), the cytotoxicity was 102% (active).
`CCSC1(SCC)N=C(N)C2(C#N)C(c3ccccc3)NC(C)=C(C)C12C#N` (stereo not given) gave a cytotoxicity of 6.9%.
For `COc1ccc(-n2c(Cc3cccn3C)nnc2SCC(=O)N2CCCc3ccccc32)cc1`, the cytotoxicity was 0.6%.
For `Cc1[nH]nc2c1C(C1CC=CCC1)C(C#N)=C(N)O2` (stereo not given), the cytotoxicity was 73% (active).
In the case of `O=C(c1ccco1)N1CCN(C(=O)N2c3ccccc3Sc3ccccc32)CC1`, the cytotoxicity is reported as 60.9% (active).
With `CCn1c(CSc2nc3ccccc3n2C)nc2ccccc21` the cytotoxicity was 27.6%.
With `CCn1c(=O)n(CC)c2cc(S(=O)(=O)N3CCc4ccccc43)ccc21` the cytotoxicity was 71.3% (active).
Compound `COc1ccc(C2CC(=O)c3cnc(N4CCN(Cc5ccccc5)CC4)nc3C2)cc1` (stereo not given) has a cytotoxicity of 22.6%.
For `CCN(CC)c1nc(N)nc(NS(=O)(=O)c2ccc(Cl)cc2)n1`, the cytotoxicity was 51.4% (active).
Compound `OC(c1cccnc1)c1cccs1` (stereo not given) has a cytotoxicity of -4.7%.
In the case of `COc1cc2c(cc1OC)C1Cc3ccc(OC)c(OC)c3CN1CC2` (stereo not given), the cytotoxicity is reported as -0.8%.
For `CC(C)OC(=O)c1cccnc1SCc1cc(=O)n2ccccc2n1`, the cytotoxicity was -0.4%.
With `Cc1ccc(Nc2nc(N3CCOCC3)c3ccccc3n2)cc1` the cytotoxicity was -0.4%.
`COc1cc(OC)c(NC(=O)CCc2ccccc2)cc1Cl` showed a cytotoxicity of -15.4%.
`CCCOc1c(OC)cccc1C1CC(=O)Nc2cc3c(cc21)OCO3` (stereo not given) showed a cytotoxicity of -2.6%.
`Cc1ccc2[nH]c(C(=O)O)c(-c3ccccc3)c2c1` showed a cytotoxicity of -8.4%.
In the case of `Cn1c(=NC(=O)CN2C(=O)C3CC=CCC3C2=O)sc2ccccc21` (stereo not given), the cytotoxicity is reported as -0.3%.
For `CCn1ncc(Br)c1C(=O)Nc1ccc(C(=O)OC(C)C)cc1`, the cytotoxicity was -9.8%.
With `CCOC(=O)CNC(=O)CSc1nnc(Cn2c(=O)sc3ccccc32)n1C` the cytotoxicity was -4.4%.
`CCOC(=O)c1csc(NC(=O)C2CCCCC2)n1` gave a cytotoxicity of -6.3%.
Work on `COC(=O)c1ccc(Oc2cc(C)nc(SC)n2)cc1` yielded a cytotoxicity of 48.5%.
`CC1=CC(C)(C)Nc2ccc(OC(=O)c3cccnc3)cc21` showed a cytotoxicity of 14.7%.
For `Cc1ccc(NC2=C/C(=N\S(=O)(=O)c3cccs3)c3ccccc3C2=O)c(C)c1`, the cytotoxicity was 61.6% (active).
`COc1ccc(C2C(C(C)=O)=C(O)C(=O)N2C)c(OC)c1` (stereo not given) showed a cytotoxicity of 5.8%.
`COc1ccccc1CC(=O)N1CCN(c2cccc(C(F)(F)F)c2)CC1` gave a cytotoxicity of -8.5%.
`O=C(Nc1ccccc1)N1CCCC2CCCCC21` (stereo not given) gave a cytotoxicity of 6.5%.
With `CS(=O)(=O)N(CC(=O)N1CCN(c2ccccc2)CC1)C1CCCCC1` the cytotoxicity was -5.1%.
With `COc1ccc(N2CCN(C(=O)c3ccc(CS(=O)(=O)c4ccc(OC)cc4)o3)CC2)cc1` the cytotoxicity was -8.4%.
In the case of `CCOCc1nnc(NC(=O)c2ccc(OC)cc2)s1`, the cytotoxicity is reported as 7.7%.
`COc1cc(-c2noc(CCCC(=O)NCc3ccccc3)n2)cc(OC)c1OC` gave a cytotoxicity of 6.8%.
`COc1ccc(NC(=O)Nc2ncccc2C)cc1` gave a cytotoxicity of 0.5%.
Compound `O=C(O)CCC(=O)c1c[nH]c2ccccc12` has a cytotoxicity of -4.6%.
`O=C(COc1ccc(S(=O)(=O)Nc2ccccc2)cc1)N1CCOCC1` gave a cytotoxicity of -4.7%.
In the case of `Cc1ccc(C2NC(=O)c3ccccc3N2)s1` (stereo not given), the cytotoxicity is reported as 57.7% (active).
For `COc1ccccc1NC(=S)NNC(=O)c1ccc(Cl)cc1Cl`, the cytotoxicity was -4%.
In the case of `CCSc1nnc(NC(=O)CSc2nccn2-c2cccc(C)c2C)s1`, the cytotoxicity is reported as -8.3%.
In the case of `COc1ccc(NC(=O)C(CC(C)C)NC(=O)c2ccccc2C)cn1` (stereo not given), the cytotoxicity is reported as 0.6%.
`COCCNC(=O)C1(C)C=CCN1C(C)=O` (stereo not given) showed a cytotoxicity of -17.3%.
`CC(C)(C)NC(=O)c1ccccc1-c1nc(-c2ccccc2Cl)no1` showed a cytotoxicity of -5.2%.
`CCCCS(=O)(=O)/C=C\C1C2C=CC(C2)C1S(=O)(=O)CCCC` (stereo not given) gave a cytotoxicity of -14.4%.
With `CCOc1ccc(Nc2cc(C)nc(-n3nc(C)cc3C)n2)cc1` the cytotoxicity was 50.6% (active).
In the case of `Cn1c(=N)n(CC(O)c2cccc3ccccc23)c2ccccc21` (stereo not given), the cytotoxicity is reported as 57.8% (active).
Compound `CCc1c(C)nc2ncnn2c1NCCc1ccccc1` has a cytotoxicity of -9.2%.
Work on `CCOC(=O)N1CCN(C(=O)c2ccc(CS(=O)(=O)c3ccc(OC)cc3)o2)CC1` yielded a cytotoxicity of 0.8%.
With `C=CC1C(N2CCOCC2)C(C)(C)S1(=O)=O` (stereo not given) the cytotoxicity was 0.5%.
Work on `COc1ccccc1NC(=O)N(Cc1ccco1)Cc1cc2cc(C)cc(C)c2[nH]c1=O` yielded a cytotoxicity of 3.9%.
Compound `COc1ccc(C2C(C#N)=C(C)NC3=C2C(=O)c2ccccc23)cc1` (stereo not given) has a cytotoxicity of 3%.
For `O=C(O)C1CC=C(Cl)CC1C(=O)NCC1OCCc2ccccc21` (stereo not given), the cytotoxicity was 22.3%.
Compound `COc1ccccc1NS(=O)(=O)c1ccc(Cl)cc1` has a cytotoxicity of 11.9%.
`CCOc1ccc(-c2cc(C(=O)O)c3ccccc3n2)cc1` gave a cytotoxicity of 23.3%.
Work on `O=C1CC(c2cccs2)c2cc3c(cc2N1)OCO3` (stereo not given) yielded a cytotoxicity of 13.7%.
`CCn1c(SCC(=O)Nc2ccc3c(c2)OCCO3)nnc1-c1ccccn1` showed a cytotoxicity of 37%.
For `CCCCOc1ccccc1C1CC(=O)NC2=C1C(=O)CCC2` (stereo not given), the cytotoxicity was 56% (active).
Compound `CC1=NN(S(=O)(=O)c2ccc(F)cc2)C(=O)c2ccccc2O1` has a cytotoxicity of 0.4%.
Work on `CCOc1ccc(NC(=O)CSc2nnc(-c3ccco3)n2C)cc1` yielded a cytotoxicity of -3.7%.
Compound `c1ccc2c(c1)c1c3n2CCNC3CCC1` (stereo not given) has a cytotoxicity of -2.4%.
Compound `COc1ccc(C(CC(=O)O)NC(=O)COc2ccc(C)cc2)cc1OC` (stereo not given) has a cytotoxicity of 4.5%.
In the case of `CCOC(=O)c1cc(-c2ccc(C)o2)nn1CCC#N`, the cytotoxicity is reported as 0.3%.
Work on `O=S(=O)(c1ccc(Oc2ccc(S(=O)(=O)N3CCOCC3)cc2)cc1)N1CCOCC1` yielded a cytotoxicity of -8.2%.
Compound `Cc1cc(NC(=O)Nc2cc(C)nn2-c2ccccc2)n(-c2ccccc2)n1` has a cytotoxicity of 4.3%.
Compound `O=C(NCC(c1cccs1)N1CCOCC1)c1ccco1` (stereo not given) has a cytotoxicity of 9%.
For `c1ccc(-c2nnc(-c3ccccn3)nc2NC2CCCCC2)cc1`, the cytotoxicity was 50.7% (active).
`CC1(C(=O)NC2CCCC2)CCC(=O)N1Cc1ccc2c(c1)OCO2` (stereo not given) showed a cytotoxicity of 20.7%.
For `Cc1ccc(S(=O)(=O)Nc2cccc3ncccc23)s1`, the cytotoxicity was 54.9% (active).
For `COc1ccc(-c2cc(-c3cccs3)c(C#N)c(SCC(=O)NCc3ccco3)n2)cc1`, the cytotoxicity was 55.1% (active).
`COC(=O)c1c(C)oc2c1cc(NS(=O)(=O)c1cccs1)c1ccccc12` showed a cytotoxicity of 0.6%.
For `CCOC(=O)N1CCC(NC(=O)C2CCCN(S(=O)(=O)c3ccc4c(c3)oc(=O)n4C)C2)CC1` (stereo not given), the cytotoxicity was -2.4%.
In the case of `COc1ccccc1N1CCN(c2nc(C)nc3c2oc2ccccc23)CC1`, the cytotoxicity is reported as 74.7% (active).
`CCOC(=O)Nc1sc(C(=O)N(CC)CC)c(C)c1C(=O)OCC` showed a cytotoxicity of -6%.
Compound `COc1ccc(N2CCN(C(=O)CN(Cc3ccc(Cl)cc3)S(C)(=O)=O)CC2)cc1` has a cytotoxicity of -6.4%.
For `CCOC(=O)C(C)Oc1cccc2c(=O)n(CC(=O)N3CCc4ccccc43)ccc12` (stereo not given), the cytotoxicity was 4.2%.
For `COc1ccc(OCCCC(=O)Nc2nncs2)cc1`, the cytotoxicity was 8.3%.
`COc1cc2c(C(=O)N3CCN(c4cccc(Cl)c4)CC3)cn(C)c(=O)c2cc1OC` showed a cytotoxicity of 20.5%.
With `Nc1nonc1C(=O)NCCNCc1cc(Br)ccc1OCc1ccc(F)cc1` the cytotoxicity was 21.8%.
`CCOC(=O)C1Cc2ccccc2CN1` (stereo not given) showed a cytotoxicity of -7.6%.
Work on `CN1Cc2cc(C(=O)c3ccccc3O)cnc2NC1=O` yielded a cytotoxicity of -10.1%.
For `CCOC(=O)c1[nH]c2c(c1C)C(=O)CC(c1ccco1)C2` (stereo not given), the cytotoxicity was 66% (active).
For `CCCCc1ccc(-c2nc(N)n[nH]2)cc1`, the cytotoxicity was 5.5%.
With `CN(C)c1ccc(-c2nn3c(-c4ccc(Cl)cc4)nnc3s2)cc1` the cytotoxicity was -10.2%.
For `OCCN1CCN(Cc2cc(Cl)c3cccnc3c2O)CC1`, the cytotoxicity was -4.1%.
`CCCC(=O)Nc1ccc(NC(=O)CCc2ccccc2)cn1` gave a cytotoxicity of 8.6%.
With `CCOC(=O)c1c(C)oc2c(F)c(F)c(F)c(F)c2c1=O` the cytotoxicity was 96.5% (active).
In the case of `CCOC(=O)COc1ccc(S(=O)(=O)N2CCN(c3ccccc3F)CC2)cc1`, the cytotoxicity is reported as -0.3%.
With `CCOC(=O)C1CCCN(Cc2ccccc2OCC)C1` (stereo not given) the cytotoxicity was 8.9%.
With `Cc1cccc2cc(C#N)c(SCC(=O)N3CCC(C)CC3)nc12` the cytotoxicity was -4.3%.
For `CC(=O)c1ccc(Oc2cc(C)nc(NCc3ccccc3)n2)cc1`, the cytotoxicity was -1%.
For `CCOC(=O)c1c(C)[nH]c(C(=O)OCC(=O)Nc2cc(C)ccc2OC)c1C`, the cytotoxicity was -1.2%.
`COc1ccccc1N1CCN(c2ncnc3c2oc2ccccc23)CC1` gave a cytotoxicity of -2.5%.
For `CN(C)c1nc(NS(=O)(=O)c2ccc(Cl)cc2)nc(N(C)C)n1`, the cytotoxicity was 35.3%.
For `COc1cc2[nH]cc(C(=O)NCCc3ccccc3)c(=O)c2cc1OC`, the cytotoxicity was 5.3%.
For `CCCC1(C)SC(NC(C)=O)=NN1C(C)=O` (stereo not given), the cytotoxicity was -1.8%.
For `COc1ccc(C)cc1NC(=O)NC1CCN(Cc2ccccc2)CC1`, the cytotoxicity was 3%.
